Percent Effect data for 110 compounds are collected here from ChEMBL document CHEMBL3988442, “University of Dundee, Small-Polar-MMV Screening Library” (2021).

SMILES strings stand for the structures. Screen size: about 69,000 compounds; about 420 (0.61%) showed an effect of 50% or more. This excerpt belongs to a sample that is enriched for strong results.

The target of this assay is T1, Histidine--tRNA ligase (Leishmania infantum) (UniProt A4I591).
T1 sequence (whole entry): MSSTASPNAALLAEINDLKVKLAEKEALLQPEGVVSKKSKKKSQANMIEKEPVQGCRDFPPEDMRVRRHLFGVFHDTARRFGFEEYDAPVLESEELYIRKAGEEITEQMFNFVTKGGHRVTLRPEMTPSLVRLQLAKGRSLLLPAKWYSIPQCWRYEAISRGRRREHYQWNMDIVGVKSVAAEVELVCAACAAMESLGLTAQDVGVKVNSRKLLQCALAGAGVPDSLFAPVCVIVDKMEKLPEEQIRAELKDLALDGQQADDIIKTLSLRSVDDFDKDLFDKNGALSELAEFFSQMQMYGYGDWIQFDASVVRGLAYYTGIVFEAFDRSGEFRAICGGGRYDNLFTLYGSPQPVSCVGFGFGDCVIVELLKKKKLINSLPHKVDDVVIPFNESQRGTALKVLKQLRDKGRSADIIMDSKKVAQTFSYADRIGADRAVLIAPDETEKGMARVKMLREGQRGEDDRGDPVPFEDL
In words: Leishmania infantum Histidine tRNA synthetase (LdHisRS). It counts as functional. Details: scale not given: in the data most compounds retested in dose-response had high values. Conditions: 30 µM.
Turning to `Fc1cccc(CN2CCC(c3cc4ncccc4cn3)CC2)c1F`, the Percent Effect came to 29.6%. `CNc1nc2c(s1)C(c1cccc(F)c1F)CC(=O)N2` (stereo not given): the Percent Effect is 45.7%. With `Cn1cc(NC(=O)N2CCCC2c2ccccn2)ccc1=O` (stereo not given), the Percent Effect is 108%. Under `CS(=O)(=O)N1CCCC(Cc2ccnc3ccncc23)CC1` (stereo not given) stands 80.2%; under `O=C(NCc1cccnc1N1CCc2ccccc2C1)c1cc(=O)[nH][nH]1`, 50%; under `O=C(c1ccco1)N1CC[C@H]2[C@H]1CCN2S(=O)(=O)C1CC1`, 5.26%. Under `CCC(C)CNc1ccc2oc(COC)nc2c1` (stereo not given) stands 94.2%; under `O=C(NCCCC(=O)N1CCN(CC2CC2)c2ccccc21)C1CC1`, 11.8%. On to `Cc1ccc(CN2CC[C@@H]3[C@@H](CO[C@H]3CN3CCN(C)CC3)C2)s1`, for which the Percent Effect was determined as -11.1%.

For `CC(C)(C)n1ncc2c1NC(=O)CC2c1ccc(C(=O)O)cc1` (stereo not given), the Percent Effect came to 26%. Consider `O=C(C1=CCCC1)N1C[C@H](Oc2cccnc2)[C@H]2OCCC[C@H]21`, for which the Percent Effect was determined as 3.85%. Under `COc1cccn(CC(=O)N2CCCC3(CCCCC3)C2)c1=O` stands 110%; under `COc1ncccc1CN1C[C@@H]2COC[C@]2(COc2cccnc2)C1`, 20.5%; under `O=C(c1ccc(F)cc1)N1C[C@H]2CCC[C@@]2(COCc2ccncc2)C1`, 18.6%. In the case of `Cc1ccc(CN2C[C@H]3C[C@H](C(=O)Nc4cccnc4)[C@@H](C2)O3)cc1`, the Percent Effect came to 22%.

Turning to `CNC(=O)N1C[C@H]2C[C@H](C(=O)Nc3ccccc3)[C@@H](C1)O2`, the Percent Effect is 19.6%. Regarding `O=C(NCc1ccco1)[C@@]12CCO[C@@H]1CCN(CC1CCOCC1)C2`, the Percent Effect worked out at 20%. Under `COc1ccc(NC(C)=O)c(N2CCN(C(C)=O)CC2)n1` stands 17.3%. Turning to `Cc1csc(CN(C)C(C)C(=O)N2CCc3ccccc3C2)n1` (stereo not given), the Percent Effect turned out to be 55.8%. In the case of `CC(CNC(=O)c1cnccn1)Oc1ccc(F)cc1` (stereo not given) it was 5.31%; in that of `Cc1cc(CN2CCc3nn(C)c(=O)cc3C2)no1`, 45.5%.

As to `O=C(c1ccnnc1)N1C[C@@H](OCC2CCOCC2)[C@H]2OCCC[C@H]21`, the Percent Effect came to 11.8%. Regarding `Cc1ccc(CN2C[C@@H]3COC[C@@H](CC(=O)N4CCOCC4)[C@@H]3C2)s1`, the Percent Effect amounted to 20.5%. `O=C(c1cocn1)N1C[C@@H]2CN(CC3CC3)CCO[C@@H]2C1`: the Percent Effect came to 7.56%. For `CC(CCc1cccn1C)NC(=O)Nc1cccn(C)c1=O` (stereo not given), the Percent Effect was determined as 38.4%. Consider `Cc1cc(C(=O)NCC(F)(F)F)c2c(C3CCCN3)noc2n1` (stereo not given), for which the Percent Effect amounted to 71.7%. With `O=C1NCC(C(=O)NCc2ccccc2CN2CCOCC2)N1` (stereo not given), the Percent Effect was 7.25%. For the compound `CC(=O)N(Cc1noc(C)n1)C1CCN(Cc2ccc(C#N)cc2)C1` (stereo not given), the Percent Effect amounted to 17.1%. Turning to `O=C(NC1CC1)[C@@H]1C[C@@H]2CCN(Cc3ccccc3)C[C@H]2O1`, the Percent Effect was 23%. In the case of `O=C(c1cncc(N2CC[C@@]3(O)CCNC[C@H]3C2)n1)N1CCCC1` it was 0%; in that of `CCCN1C[C@H]2CC[C@@H]1CN(c1nnc(C(C)C)s1)C2`, -42.9%. Regarding `CNc1[nH]nc(N)c1NC(=O)c1ccccc1`, the Percent Effect worked out at 87.5%.

As to `Cc1nnsc1CNC(=O)Nc1cccc(N2CCN(C)C2=O)c1`, the Percent Effect came out at 11.8%. As to `Cc1ccc(N2CCCC(NCc3ccc(C)s3)C2)nn1` (stereo not given), the Percent Effect stood at 12.3%.

In the case of `CN1C[C@H](c2ccccc2)[C@H]2CN(C(=O)Cc3ccc(O)cc3)CC[C@H]21`, the Percent Effect was determined as 5.59%. Under `CN(CCCN1CCCCCC1)C(=O)c1ccccc1NCC(=O)O` stands 50.6%; under `Cc1ccccc1N1CCN(c2nc(N(C)C)nc3c2CCNC3)CC1`, 58.6%. In the case of `c1cc(-c2ccc3c(c2)C2(CC3)CCN(c3nncs3)CC2)ccn1` it was 74.2%; in that of `Cc1cc(N2CCC(CC(N)=O)CC2)nc(-c2ccncc2)n1`, 15.6%; in that of `O[C@@]1(CN2CCN(Cc3ccncc3)CC2)CCCN2CCCC[C@@H]21`, 20%.

For `Clc1ccc(C2(CNC3=NCCN3)CC2)cc1`, the Percent Effect stood at 18.6%. For the compound `O=C(c1ccnnc1)N1C[C@H]2CN(Cc3cccc(F)c3)C(=O)[C@H]2C1`, the Percent Effect was found to be 0.917%. Under `CS(=O)(=O)CCn1ccc(NC(=O)Cc2cccc(Cl)c2)n1` stands 15.3%; under `Cn1ccnc1Sc1ccc(N)cn1`, 91%. Under `CSc1nc(N)cc(N2C[C@@H]3CC[C@H](C2)N(Cc2cscn2)C3=O)n1` stands 11%. With `O=C(Nc1ccc(CCN2CCSCC2)cc1)NC1CC1`, the Percent Effect was 16.4%.

On to `O=C(Nc1ccccc1Cl)N1CCN(CC2CC2)[C@@H]2CS(=O)(=O)C[C@@H]21`, for which the Percent Effect came to 8.2%. Under `COc1ncc(-c2cc(NC3CCCC3)nc3[nH]ccc23)c(OC)n1` stands 21.3%.

With `COCCN(Cc1ccoc1)C(=O)c1ccccn1`, the Percent Effect came out at 16.4%.

`Cc1cc(C(=O)NCC(C)C)c2c(C3CCCN3)noc2n1` (stereo not given): the Percent Effect stood at 4.14%. Under `CCN1C(=O)CC[C@@H]2[C@H]1CCN2S(=O)(=O)Cc1ccc(C)cc1` stands 8.06%; under `CN1[C@@H](C(=O)NCC2CC2)C[C@H]2CN(Cc3cccc(C#N)c3)C[C@H]21`, 17.4%; under `CCCn1nc2c(cc1=O)CN(Cc1ccccn1)CC2`, 75.8%. Under `Cc1cccc(CN2CC[C@@H]3[C@@H]2CCN3C(=O)c2cc(C)oc2C)n1` stands 25.6%; under `Cc1cnc(C(=O)N2C[C@H]3CC[C@@H]2CN(c2cnccn2)C3)cn1`, 18.6%; under `COCC(=O)N1CC[C@@H]2CN(Cc3cccc(Cl)c3)S(=O)(=O)[C@@H]2CC1`, 3.77%. Under `CN(C)C(=O)N1CC2(CCOCC2)c2cc(NS(=O)(=O)C3CC3)ccc21` stands 15.4%; under `N#Cc1ccc(C(=O)N2C[C@H](OCc3cccnc3)[C@H]3COC[C@H]32)cc1`, 6.94%; under `CN(C)C(=O)COCC1CN(Cc2ccco2)Cc2ncn(C)c21` (stereo not given), 20.8%.

Turning to `CN(C)C(=O)CN1C[C@@H]2CC[C@H](C1)N(Cc1ccc3nsnc3c1)C2`, the Percent Effect was determined as 11.3%. On to `Cc1nc(CO[C@H]2CN(Cc3cccs3)[C@@H]3COC[C@H]23)cs1`, for which the Percent Effect stood at 8.06%. In the case of `COc1cccc(-c2ccc(CNC(=O)c3ccc(=O)n(C)c3)cc2)c1` it was 14.6%. Under `O=C(N[C@@H]1CN(c2ncccn2)C[C@@H]2CCCO[C@@H]21)c1ccnnc1` stands 22.9%.

As to `Cc1nccn1CCCn1cncc1-c1ccc2c(c1)CC(C)N2C` (stereo not given), the Percent Effect amounted to 65.8%.

For `O=C(c1ccco1)N1CCO[C@@H]2CN(CC3CC3)CC[C@@H]2C1`, the Percent Effect was 26%. On to `c1cnc(N2CCO[C@H]3[C@H](OCC4CC4)CC[C@@H]32)nc1`, for which the Percent Effect is 8.11%.

For `Cc1cccnc1NC(=O)C1CSc2ncc(C)c(=O)n2C1` (stereo not given), the Percent Effect came out at 20.5%. In the case of `COc1ccc(CNC(=O)Nc2ccc(=O)n(C)c2)cc1` it was 114%; in that of `Cc1cc(N2CCN(CC(=O)N(C)C)CC2)nc(-c2ccncc2)n1`, 51.4%; in that of `CC1CCN(Cc2ccccc2CNC(=O)C2CNC(=O)N2)CC1` (stereo not given), 5.18%. In the case of `CCN(CC)CCNC(=O)CCc1c(C)nn(-c2ccc(Cl)cc2)c1C`, the Percent Effect was 7.92%. With `CC(C)n1nc2c(cc1=O)CN(c1nc3ccccc3s1)CC2`, the Percent Effect turned out to be 18.2%. Take `Cc1ccccc1NC(=O)N1CCN(C(=O)C2CC2)[C@@H]2CS(=O)(=O)C[C@@H]21`: the Percent Effect is 4.92%. In the case of `CC(C)(O)CCc1cccc(C(=O)NCc2cnn3cccnc23)c1` it was 2.22%; in that of `Cc1cc(=O)n(C)cc1NC(=O)Cc1ccc(C(F)(F)F)cc1`, 107%.

Consider `O=C(NCC1CCCO1)c1nc2c(s1)CCCN2Cc1ccccc1` (stereo not given), for which the Percent Effect stood at 45.8%.

For `Cn1ccnc1CN1CCN(Cc2ccccc2)[C@@H]2CS(=O)(=O)C[C@@H]21`, the Percent Effect came out at 5.59%. Under `Cc1cccc(CO[C@@H]2CC[C@H]3[C@H]2OCCN3Cc2cc(C)on2)n1` stands 22.2%.

With `CC(C)(C)CC(=O)N1CC[C@H]2NC(=O)N(Cc3ccccc3)C(=O)[C@H]21`, the Percent Effect is 30.6%. For `O=C1COC2(CCN(Cc3ccoc3)CC2)CN1CCn1cccn1`, the Percent Effect worked out at 21.4%. Consider `Cc1noc(C(C)Nc2ccc3oc(C(C)C)nc3c2)n1` (stereo not given), for which the Percent Effect worked out at 106%.

As for `O=C1CC(c2ccncc2)c2c(c(C(=O)O)cn2-c2ccc(F)cc2)N1` (stereo not given), the Percent Effect came out at 29.1%. With `O=C1NCCN1C1CCCN(Cc2coc(-c3ccc(F)cc3)n2)C1` (stereo not given), the Percent Effect came out at 24.6%. Consider `O=C(Nc1cccc2ccccc12)N1CCC(N2CCSCC2)CC1`, for which the Percent Effect worked out at 18.3%. In the case of `CN1CCN(C(=O)[C@H]2C[C@@H]3CCN(c4ncc(F)cn4)C[C@@H]3O2)CC1` it was 7.55%.

Take `CN1CCO[C@@H]2CN(S(=O)(=O)c3ccc(F)cc3)CC[C@@H]2C1`: the Percent Effect stood at 17.9%. In the case of `Cn1ncc2c1NC(=O)CC2c1c(Cl)cccc1Cl` (stereo not given) it was 25%; in that of `Cc1nccc(-c2cccc(NCC(=O)N3CCCCCCC3)c2)n1`, -19.7%; in that of `COCc1csc(NC(=O)NCc2ccsc2)n1`, 14.3%.

Regarding `Cc1nc2c(c(N3CCN(c4ncccc4C(N)=O)CC3)n1)CCNC2`, the Percent Effect was determined as 12.9%. For `O=C(C[C@H]1[C@H]2CN(Cc3ccsc3)C[C@@H]12)N1CCCC1`, the Percent Effect came to 15.5%. Under `CC(C)CCN1N=C(C(=O)N2CCCCCC2)S(=O)(=O)c2ccccc21` stands 10.2%; under `Cc1cccc(CN2C[C@@H]3OCCN(CC(=O)N(C)C)[C@@H]3C2)c1`, 13.5%. In the case of `COc1cc(N2C[C@H]3CCC[C@@H](CN4CCOCC4)[C@H]3C2)ncn1` it was 17.4%. Under `Cc1nc(CN(C)C2CCN(Cc3nc4ccccc4s3)C2)no1` (stereo not given) stands 25.8%; under `COc1cccc(-c2n[nH]c3c2CN(C(=O)c2cc(C)n(C)n2)CC3)c1`, 0%. Turning to `CCCOc1ccc(C(=O)N2CC[C@H]3CC[C@@H](C2)N3)cc1Cl`, the Percent Effect came to 9.17%. Under `O=C(C1CCC1)N1C[C@@H]2CN(Cc3ccncc3)C(=O)[C@@H]2C1` stands 15.8%; under `Cn1cc(NC(=O)Nc2cccc3cccnc23)ccc1=O`, 114%.

With `Cc1csc(CNc2cccc(OCCN3CCCC3)c2)n1`, the Percent Effect is 23.2%. In the case of `CCc1ccc(C(=O)N2C[C@@H]3COC[C@@H](C(=O)NC)[C@@H]3C2)cc1`, the Percent Effect was 14%. In the case of `O=C(c1cnccn1)N1C[C@@H]2CC[C@H](C1)N(C(=O)Cc1ccsc1)C2` it was 12.3%; in that of `CCC1=N[C@@]2(CC[C@@H]3CN(Cc4ccccc4C)C[C@@H]32)C(=O)N1C`, 10%; in that of `c1csc(N2CCN(c3ncnc4sccc34)CC2)n1`, 27.1%.

For the compound `Cn1nc2c(cc1=O)CN(Cc1nc(-c3cccs3)no1)CC2`, the Percent Effect is 20.3%. In the case of `Cc1cc2nc(SCC(=O)N3CCCC3)n(-c3ccccc3)c(=O)c2[nH]1` it was 51.4%; in that of `CCCOCC1CCN(C(=O)Cn2ncc(N3CCCC3)cc2=O)C1` (stereo not given), -3.8%. Turning to `c1cc2nccc(CC3CCCN(Cc4ncc[nH]4)CC3)c2cn1` (stereo not given), the Percent Effect was determined as 50%. In the case of `COc1ncccc1CN1C[C@@H]2C[C@@H](C(=O)NCC3CC3)N(C)[C@@H]2C1` it was 24.8%; in that of `O=C(NCc1cccc(F)c1)Nc1ccn(CCN2CCOCC2)n1`, 11.2%.
